# Reference: PubChem BioAssay (NCI)
# Several values for one entry are separate records, joined by “and”; a condition that tells them apart may be missing. Equal entries are not always repeated. Compounds without any hit were thinned out: in the full panel of roughly 83,000, 20% have a hit.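 Step 1: grow cells in 96-well plates. Step 2: add test compound at a single concentration. Step 3: incubate 48 h. Step 4: record percent growth.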 Activity calls are given as the source filed them. How the source made its calls: active means growth percent below 10; inactive means the rest.
# Tested on: MDA-MB-468 breast
# Test: NCI-60 one-dose screen, 48 h (100 = growth as untreated, 0 = no growth, -100 = all killed)
# Conditions: 10 µM unless noted
row,SMILES,growth
1,CCn1c(SCC(=O)Nc2cccc(C(=O)/C=C/c3cc(OC)c(OC)c(OC)c3)c2)nc2ccccc2c1=O,31.8% (inactive)
2,COC1C(O)CC(OC2CC(OC3CC(O[C@@H]4C(=O)c5c(cc6cc(OC7CC(OC8CC(O)C(O)C(C)O8)C(O)C(C)O7)c(C)c(O)c6c5O)CC4[C@H](OC)C(=O)C(C)=O)OC(C)C3O)OC(C)C2O)OC1C (some centres not stated),-64.7% (active)
3,CC1Cc2c(N(C)C)ncnc2N(C)c2ccc(O)cc21 (configuration not stated),79.4% (inactive)
4,COc1cc(CSc2nc3ccc(Cl)cc3c(=O)n2Cc2ccccc2)cc(OC)c1OC,-13.1% (active)
5,COc1ccc([C@H]2[C@H](C(=O)Nc3cccnc3)c3ccccc3C(=O)N2c2ccccc2)cc1,97.7% (inactive)
6,CSc1nc(CC(C)C)c(C#N)c(=O)n1C,-2.71% (active)
7,O=C1c2ccccc2C(=O)c2c(NCCN=Cc3ccccc3O)cccc21,43.8% (inactive)
8,COc1ccc(/C(=N/O)c2cc(F)c(F)c(OC)c2F)cc1O,18.4% (inactive)
9,COc1ccc(Nc2nc(NCc3ccccc3)c3ccccc3n2)cc1,40.2% (inactive)
10,Fc1cc2[nH]ncc2c2c3c(c(-c4cn[nH]c4C(F)(F)F)nc12)C1CCC3C1 (configuration not stated),11.5% (inactive)
11,Cc1ccccc1COc1ccc(-c2ccnn2-c2ccc(Cl)cc2)cc1,41.1% (inactive)
12,Cc1nc(NC(=O)N2CCC[C@H]2C(N)=O)sc1-c1ccnc(C(C)(C)C(F)(F)F)c1,6.59% (active)
13,Fc1ccc2nc(-c3nc(-c4ccccc4)n4ccccc34)[nH]c2c1,-68.1% (active)
14,O=[N+]([O-])c1ccc(N/N=C(\C(=N/Nc2ccc([N+](=O)[O-])cc2[N+](=O)[O-])c2ccccc2)c2ccccc2)c([N+](=O)[O-])c1,86.4% (inactive)
15,O=C(c1nc2ccccc2[nH]1)C1C(c2ccc(F)cc2)C2CC3CCCCC3N2[C@@]12C(=O)Nc1ccc(Cl)cc12 (some centres not stated),41.6% (inactive)
16,COc1cc(-c2cc(=O)oc3cc(O)ccc23)cc(OC)c1OC,74.2% (inactive)
17,Cc1ccc2c3c(cccc13)-c1ccccc1C2=O,97% (inactive)
18,CN(C)c1ccc(-c2nc(-c3ccccc3)c(-c3ccccc3)[nH]2)cc1,114% (inactive)
19,CCCCCCCCCCCCCCCCOc1ccc(S(=O)(=O)N(C)C)cc1[N+](=O)[O-],84.2% (inactive)

row,SMILES,growth
1,Cc1ccc(OCCOCCOCCOCCOCCOc2ccc(C)n(O)c2=S)c(=S)n1O,-22.8% (active)
2,O=c1c2sc3ncccc3c2nnn1-c1ccccc1,104% (inactive)
3,O=c1[nH]c2cc(Cl)ccc2n1C1CCN(c2ccc3nnc(Cl)n3n2)CC1,85.3% (inactive)
4,C=C(C)[C@@H]1CC[C@]2(C)[C@H](CC=C3[C@@H]4CC(C)(C)CC[C@]4(CO)CC[C@]32C)[C@@]1(C)CCCN,-56.3% (active)
5,COc1ccc(-c2nc(N/N=C/c3ccco3)nc(N3CCOCC3)c2C#N)cc1,36% (inactive)
6,COC(=O)CCCCCCCCC1(C)C=CC(C(C)O)=CC1 (configuration not stated),107% (inactive)
7,O=C1OC(C(O)C(O)CO)C(O)=C1O (configuration not stated),88.7% (inactive) and 117% (inactive)
8,CC(=O)[C@H]1CC[C@H]2[C@@H]3CC[C@@H]4CC=C(C=O)C[C@]4(C)[C@H]3CC[C@]12C,99.4% (inactive)
9,CC(=O)O.CC(=O)O.O.[Fe],100% (inactive)
10,COc1ccc(N2CCN(C(=O)CSc3ccc(-c4nc5cc(C)c(C)cc5[nH]4)cn3)CC2)cc1,49.5% (inactive)
11,CN1CCN(c2ccc(-c3ccc4ncc(C#N)c(Nc5ccc(F)c(Cl)c5)c4c3)cn2)CC1,10.6% (inactive)
12,Fc1ccc([C@@H]2CCNC[C@H]2COc2ccc3c(c2)OCO3)cc1,36.1% (inactive)
13,O=C1/C(=C\c2cccnc2)SC(=S)N1CCc1ccc(O)cc1,35.2% (inactive)
14,CCN(CC)CCC(CNc1ccnc2cc(Cl)ccc12)c1ccc(OC)cc1 (configuration not stated),9.36% (active) and -3.58% (active)
15,C=CC(=O)Nc1cccc(Oc2nccc(Nc3nnc(-c4ccc(Br)cc4)s3)n2)c1,114% (inactive)
16,COc1cc2c3c(n([C@@H]4CCOC4)c(=O)c2cc1OC)-c1cc2c(cc1C3=O)OCO2,11.2% (inactive)
17,CS(=O)(=O)Nc1ccc(Nc2c3ccccc3nc3cc(N)ccc23)cc1,-52.9% (active)
18,Cc1cc2nc3c4ccccc4n(CCN(C)C)c3nc2cc1C,-12.1% (active)
